Test results published in PubChem BioAssay.
The source made the active and inactive calls.

Columns and labels:
[1] = optical density shifts of acrAB sulA E. coli – strain DRC41, OD650, 48 h, E. coli filamentation inducer project, primary screen (AID 1152); conditions: higher = more signal, called active from +8 up or from −8 down;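 also: E. coli MC1000 strain DRC41 lacking acrAB efflux pump and sulA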
[2] = probe aLefty1 binding on compound microarray – biochemical, small-molecule microarray, 635/667 nm fluorescence, primary screen (AID 1153); conditions: higher = more signal;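 also: score merges spot fluorescence with signal-to-noise ratio from the scanned slide images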
[3] = plasmodial surface anion channel blockers, osmotic lysis – cell-based, P. falciparum Indochina, OD700, 1 h, primary screen (AID 1154); conditions: P. falciparum Indochina infected RBC osmotic lysis, higher = more signal, called active from +8 up or from −8 down
[4] = plasmodial surface anion channel blockers, osmotic lysis – cell-based, P. falciparum Indochina, OD700, 2 h, primary screen (AID 1155);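 also: lysis reports solute entry through the parasite surface anion channel PSAC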; conditions: P. falciparum Indochina infected erythrocytes, higher = more signal, called active from +8 up or from −8 down
[5] = changes in parasitized red cell lysis, either direction – P. falciparum Indochina, OD700, 3 h, PSAC antagonist project, primary screen (AID 1156); conditions: P. falciparum-infected erythrocytes, osmotic lysis, higher = more signal, called active from +8 up or from −8 down
[6] = plasmodial surface anion channel blockers, osmotic lysis – cell-based, P. falciparum Indochina, OD700, 18 h, primary screen (AID 1157); conditions: P. falciparum Indochina infected erythrocytes, osmotic lysis OD700, 18 h; higher = more signal, called active from +8 up or from −8 down
[7] = S6 kinase pathway phospho-S6 level changes – cell-based, A549, cytoblot, luminescence, serum-stimulated, primary screen (AID 1158); conditions: 5 h, higher = more signal;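 also: serum-stimulated A549 lung adenocarcinoma cells; signal is phosphorylated S6 detected by cytoblot immunostaining with HRP secondary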
[8] = target: NADPH oxidase 2 (Homo sapiens) (UniProt P04839); experiment: compounds shifting NOX2 Amplex Red fluorescence – cell-based, HEK293-NOX2, PMA-stimulated, NOX inhibitor project, primary screen (AID 1159); conditions: 45 min, higher = more signal, called active from +8 up or from −8 down; also: test concentration not given here
Sequence of NADPH oxidase 2 (Homo sapiens) (P04839 whole entry, looked up): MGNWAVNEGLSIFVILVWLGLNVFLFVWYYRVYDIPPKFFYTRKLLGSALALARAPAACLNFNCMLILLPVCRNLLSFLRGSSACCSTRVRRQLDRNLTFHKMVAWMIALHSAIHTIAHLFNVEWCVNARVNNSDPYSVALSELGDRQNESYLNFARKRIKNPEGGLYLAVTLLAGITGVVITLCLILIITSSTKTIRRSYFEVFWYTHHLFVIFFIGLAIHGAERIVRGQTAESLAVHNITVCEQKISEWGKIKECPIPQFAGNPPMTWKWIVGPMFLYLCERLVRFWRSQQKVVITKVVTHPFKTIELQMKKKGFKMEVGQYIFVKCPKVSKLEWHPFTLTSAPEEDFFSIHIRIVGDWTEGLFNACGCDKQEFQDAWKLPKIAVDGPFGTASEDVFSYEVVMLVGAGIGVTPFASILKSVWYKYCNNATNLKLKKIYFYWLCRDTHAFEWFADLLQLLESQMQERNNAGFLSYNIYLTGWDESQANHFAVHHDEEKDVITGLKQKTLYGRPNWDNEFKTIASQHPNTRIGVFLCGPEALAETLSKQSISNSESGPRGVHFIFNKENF

[9] = target: NADPH oxidase 4 (Homo sapiens) (UniProt Q9NPH5); experiment: compounds shifting NOX4 Amplex Red fluorescence – cell-based, HEK293-NOX4, tetracycline-induced, NOX inhibitor project, primary screen (AID 1160); conditions: HEK293-NOX4, Amplex Red H2O2 fluorescence, 45 min; higher = more signal, called active from +8 up or from −8 down
Sequence of NADPH oxidase 4 (Homo sapiens) (Q9NPH5 whole entry, looked up): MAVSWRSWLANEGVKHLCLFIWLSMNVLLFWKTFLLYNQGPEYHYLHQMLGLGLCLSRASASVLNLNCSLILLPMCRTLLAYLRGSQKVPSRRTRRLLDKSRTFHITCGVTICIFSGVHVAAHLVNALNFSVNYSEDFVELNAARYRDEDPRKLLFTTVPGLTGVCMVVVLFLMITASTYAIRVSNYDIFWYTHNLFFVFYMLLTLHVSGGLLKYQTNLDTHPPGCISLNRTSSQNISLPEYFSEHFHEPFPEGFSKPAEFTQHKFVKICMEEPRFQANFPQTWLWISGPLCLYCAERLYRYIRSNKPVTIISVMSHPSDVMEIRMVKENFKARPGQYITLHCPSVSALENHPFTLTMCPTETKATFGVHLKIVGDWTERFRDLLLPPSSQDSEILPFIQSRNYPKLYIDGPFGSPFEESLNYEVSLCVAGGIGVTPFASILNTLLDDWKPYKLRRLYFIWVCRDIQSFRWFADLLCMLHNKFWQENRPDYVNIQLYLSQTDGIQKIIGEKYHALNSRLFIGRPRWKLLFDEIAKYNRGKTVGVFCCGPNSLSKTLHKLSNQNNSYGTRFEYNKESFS

[10] = target: NADPH oxidase 5 (Homo sapiens) (UniProt Q96PH1); experiment: compounds shifting NOX5 Amplex Red fluorescence – cell-based, HEK293-NOX5, NOX inhibitor project, primary screen (AID 1161); conditions: HEK293-NOX5, ionomycin, 45 min, higher = more signal
Sequence of NADPH oxidase 5 (Homo sapiens) (Q96PH1 whole entry, looked up): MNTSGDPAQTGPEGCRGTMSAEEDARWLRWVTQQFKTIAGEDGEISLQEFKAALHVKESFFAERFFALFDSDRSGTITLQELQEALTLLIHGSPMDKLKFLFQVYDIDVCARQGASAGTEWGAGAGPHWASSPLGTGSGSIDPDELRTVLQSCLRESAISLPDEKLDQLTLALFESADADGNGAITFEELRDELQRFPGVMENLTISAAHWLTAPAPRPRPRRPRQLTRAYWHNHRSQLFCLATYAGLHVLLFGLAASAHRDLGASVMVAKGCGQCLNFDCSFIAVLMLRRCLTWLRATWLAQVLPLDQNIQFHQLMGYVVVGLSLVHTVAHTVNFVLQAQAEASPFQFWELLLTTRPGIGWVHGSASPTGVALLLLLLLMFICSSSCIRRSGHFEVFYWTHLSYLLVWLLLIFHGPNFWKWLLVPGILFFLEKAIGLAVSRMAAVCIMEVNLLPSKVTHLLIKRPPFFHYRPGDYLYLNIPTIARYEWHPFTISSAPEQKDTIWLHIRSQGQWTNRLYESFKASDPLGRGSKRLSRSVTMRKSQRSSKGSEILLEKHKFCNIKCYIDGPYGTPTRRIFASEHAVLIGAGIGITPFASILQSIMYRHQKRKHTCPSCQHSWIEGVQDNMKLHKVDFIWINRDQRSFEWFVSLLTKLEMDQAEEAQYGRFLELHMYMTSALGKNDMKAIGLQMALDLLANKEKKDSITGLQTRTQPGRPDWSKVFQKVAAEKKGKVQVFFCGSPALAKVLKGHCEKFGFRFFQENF

Structure (SMILES) | z-score [1] | composite z-score [2] | z-score [3] | z-score [4] | z-score [5] | z-score [6] | z-score [7] | z-score [8] | z-score [9] | z-score [10]
CC(=O)OC[C@H]1O[C@H](CCON=C(C)CCC(=O)OC[C@H]2O[C@H](C#Cc3ccccc3)C=C[C@@H]2Oc2ccc(C)cc2)C=C[C@@H]1OC(C)=O | 0.604 (inactive) | 0.28 | 8.85 (active) | 1.43 (inactive) | 1.02 (inactive) | 0.931 (inactive) | -0.987 | -0.772 (inactive) | 0.384 (inactive) | -1.64
CCCNC(=O)OC[C@H]1O[C@H](CCON=C2[C@H]3CCn4c(=O)n(-c5ccccc5)c(=O)n4[C@H]3[C@H](O)[C@@H]3O[C@H]23)C=C[C@@H]1Oc1ccc(OC)cc1 | 0.653 (inactive) | 0.198 | 1.69 (inactive) | -0.0218 (inactive) | 0.378 (inactive) | 0.268 (inactive) | -0.254 | -1.58 (inactive) | -0.373 (inactive) | -0.987
CCCCC(=C=CC[C@H](O)c1ccccc1OCCO)C[C@H](O)COCc1ccccc1 | -0.16 (inactive) | -0.0544 | 12 (active) | 1.72 (inactive) | 0.725 (inactive) | 0.921 (inactive) | -0.424 | -1.02 (inactive) | -1.37 (inactive) | -2.05
CC(C)NC(=O)[C@@]1(c2ccc([N+](=O)[O-])cc2)CC(=O)N(CC23CC4CC(CC(C4)C2)C3)[C@@H]1c1ccc(CO)cc1I | -0.805 (inactive) | 0.167 | 18.8 (active) | 5.45 (inactive) | 1.59 (inactive) | 1.28 (inactive) | 0.018 | 2.19 (inactive) | 0.215 (inactive) | 1.35
O=C1[C@H]2[C@H]3[C@H](O)[C@H](O)CC(=NOCc4ccccc4)[C@H]3CC[C@H]2C(=O)N1c1ccc(F)cc1F | -0.139 (inactive) | -0.761 | 9.01 (active) | 1.42 (inactive) | 0.155 (inactive) | -0.304 (inactive) | -0.392 | -4.97 (inactive) | 0.187 (inactive) | -0.471
CO[C@H]1COC(=O)CC=C[C@H](C)[C@@H](NS(=O)(=O)c2ccc(C)cc2)COC(=O)CC=C[C@@H]1C | -1.05 (inactive) | -0.194 | 0.0723 (inactive) | -1.13 (inactive) | 0.157 (inactive) | -0.592 (inactive) | 5.19 | 0.0288 (inactive) | 0.256 (inactive) | 0.622
CN(C)CCCNC(=O)[C@@H]1c2ccccc2C(=O)N(Cc2cc(F)cc(C(F)(F)F)c2)[C@H]1c1ccc(CO)cc1 | -0.72 (inactive) | -0.0818 | 1.88 (inactive) | 0.382 (inactive) | 2.38 (inactive) | 0.745 (inactive) | 0.269 | 0.547 (inactive) | -0.0177 (inactive) | -2.19
COc1ccc([Si](C)(C)[C@@H]2[C@@H](CC(=O)N3CCC[C@H]3CO)O[C@]3(C(=O)N(Cc4cccc(N5CCC5=O)c4)c4ccccc43)[C@H]2C)cc1 | 0.313 (inactive) | 0.792 | 4.64 (inactive) | 0.838 (inactive) | -0.745 (inactive) | 0.496 (inactive) | -0.0355 | 2.1 (inactive) | 1.29 (inactive) | 4.02
CCc1cc2c(nc1CC)CCN(CCC(C)=NOC[C@@H](O)COCc1ccco1)C2 | 0.538 (inactive) | 1.09 | 2.3 (inactive) | -0.0282 (inactive) | 0.0761 (inactive) | 0.147 (inactive) | -0.659 | -0.566 (inactive) | 0.162 (inactive) | 1.84
C#C[C@@H](CC)O[Si](C#Cc1ccc(Oc2ccccc2)cc1)(C(C)C)C(C)C | -0.49 (inactive) | 0.0404 | 0.788 (inactive) | 1.4 (inactive) | -1.4 (inactive) | 0.335 (inactive) | -0.724 | 0.278 (inactive) | -0.366 (inactive) | -1.51
C[C@@H]1C=CCC(=O)OC[C@H](C)C(=O)N2CCC[C@H]2C(=O)OC1 | 0.665 (inactive) | -0.384 | 0.29 (inactive) | 0.149 (inactive) | 1.11 (inactive) | 0.097 (inactive) | -0.39 | -0.49 (inactive) | 0.445 (inactive) | -0.764
COc1ccc(-c2nc3c(c4c2C[C@H](C)OC4)CN(CCC(C)C)CC3)cc1 | 0.498 (inactive) | 0.0687 | 1.78 (inactive) | 0.673 (inactive) | 0.511 (inactive) | 0.123 (inactive) | -0.0895 | -0.112 (inactive) | 0.239 (inactive) | 0.684
C=CC[C@@H]1C=C[C@H](ON=C(C)CCN2CCc3nc(CC)c(CC)cc3C2)[C@@H](CO)O1 | 0.31 (inactive) | 0.288 | 2.65 (inactive) | 0.37 (inactive) | 0.412 (inactive) | 0.294 (inactive) | -1.15 | -1.24 (inactive) | 0.492 (inactive) | 1.82
